39 compounds from PubChem BioAssay (NCI) can be followed below.

This is part of a sample that, as a whole, favours compounds with a hit. Of some 83,000 tested, about 20% had one in any assay.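 The test compound was applied at a single concentration to cells in 96-well plates for 48 hours, and percent growth was recorded.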 Unmarked numbers belong to inactive results. Calls of active or inactive are those of the source. How the source made its calls: active means growth percent below 10; inactive means the rest.

The test system of this assay is MDA-MB-468 breast. Briefly: NCI-60 one-dose screen, 48 h (100 = growth as untreated, 0 = no growth, -100 = all killed). The note with it: 10 µM unless noted.
Regarding `CCOC(=O)c1c(Nc2ccccc2)nn2c(N)c(C#N)c(-c3ccccc3)nc12`, the growth is 62.4%.

On to `CCOc1ccc2[nH]c(=S)sc2c1`, for which the growth was 107%.

Regarding `NC(N)=N/N=C/c1ccc(Br)cc1`, the growth is 8.33% (active).

On to `O=C(Nc1cccc(-n2cc(-c3ccncc3)c(-c3ccc(O)c(Cl)c3)n2)c1)Nc1ccc(Cl)c(C(F)(F)F)c1`, for which the growth is 10%.

As for `O=C1NN(C(=O)c2ccccc2)C(c2ccc(Cl)c(Cl)c2)=C/C1=C\c1ccc([N+](=O)[O-])cc1`, the growth was 84.2%.

For `CC[C@@H](C(=O)[C@@H](C)[C@@H](O)[C@H](C)[C@@H]1O[C@@H]([C@@H](CC)C(=O)O)CC[C@@H]1C)[C@H]1OC2(C=C[C@@H](O)[C@]3(CC[C@@](C)([C@H]4CC[C@](O)(CC)[C@H](C)O4)O3)O2)[C@H](C)C[C@@H]1C` (some centres undefined), the growth was -9.66% (active).

As to `COc1ccc(-c2nc(-c3nc4ccc(OC)cc4[nH]3)c3ccccn23)cc1`, the growth is 72.2%.

Turning to `CCOC(=O)c1cnn(CC(O)CC)c1NC(=O)NCc1ccccc1C(F)(F)F` (centres undefined), the growth is 106%.

With `COC(=O)[C@]12CC[C@@H](C)[C@H](C)[C@@H]1C1=CC[C@@H]3[C@@]4(C)C(C=O)=C[C@@](C)(COC(=O)/C=C/c5ccccc5)[C@@H]4[C@H](O)C[C@@]3(C)[C@]1(C)CC2`, the growth was 14.9%.

On to `COc1ccc(N=Nc2nccs2)c(O)c1`, for which the growth was 18.6%.

`CN1C(=O)C(=Cc2coc3ccc(Br)cc3c2=O)C(=O)N(C)C1=O`: the growth was 102%.

In the case of `O=P(O)(c1ccccc1)c1ccccc1I`, the growth is 89.5%.

On to `CCN(CC)CCCNc1nc(C)cc(Nc2ccc3nc(C)cc(N)c3c2)n1`, for which the growth was 117%.

With `CC(C)(C)CC(C)(C)Nc1c(-c2ccc3c(c2)OCO3)nc2cnccn12`, the growth is 95.2%.

Regarding `COc1cc([C@H]2OC[C@H]3[C@@H]2CO[C@@H]3c2ccc(O)c(OC)c2)ccc1O`, the growth was 100%.

In the case of `Cc1nn(-c2ccccc2)c(N)c1N=C1NC(=O)/C(=C/c2ccc(Br)cc2)S1`, the growth is 86.6%.

For `CCOC(=O)c1cc(C(=O)c2cc(OC)c(OC)c(OC)c2)n2ccc(-c3cc[n+](CC(=O)c4cc(OC)c(OC)c(OC)c4)cc3)cc12`, the growth is 43.2%.

Consider `NC(N)=N/N=C(/c1ccccc1)c1ccc(Cl)cc1`, for which the growth was 39.6%.

Turning to `COc1ccc(-c2nc(NCCO)[nH]c(=O)c2C#N)cc1`, the growth was 112%.

As to `CC(=O)OCC1OC(OC2=C(CC=C(Cl)Cl)C(=O)c3ccccc3C2=O)C(OC(C)=O)C(OC(C)=O)C1OC(C)=O` (centres undefined), the growth is -61.7% (active).

With `CCCCCc1c(C)[nH]c(/C=C2\N=C(c3ccc[nH]3)C=C2OCc2ccccc2)c1C`, the growth is -51.6% [100 µM] (active).

As to `C=C(C)[C@@H]1CC[C@]2(C(=O)O)CC[C@]3(C)[C@H](CC[C@@H]4[C@@]5(C)C[C@@H](Cc6cn(CCO[C@@H]7O[C@H](COC(C)=O)[C@H](OC(C)=O)[C@H](OC(C)=O)[C@H]7OC(C)=O)nn6)[C@H](O)C(C)(C)[C@@H]5CC[C@]43C)[C@@H]12`, the growth was 64.4%.

`C#CCN1C(=O)/C(=c2\sc3n(c2=O)NC2C(N=3)N(CC)C(=O)N2CC)c2ccccc21` (centres undefined): the growth was 10.8%.

For the compound `O=[N+]([O-])c1cnc(Sc2ccncn2)c([N+](=O)[O-])c1`, the growth was -44.4% (active).

Turning to `CCn1c2ccccc2c2cc(-n3nncc3-c3ccccc3)ccc21`, the growth was 46.4%.

Consider `CC(=O)NC(O)C(Cl)Cl` (centres undefined), for which the growth is 106%.

In the case of `O=C1/C(=C\c2ccc[nH]2)c2ccccc2N1c1ccccc1`, the growth was 0.806% (active).

Consider `COc1cccc(/C=N/C(=S)NC2(C)C3CCC(C3)C2(C)C)c1O` (centres undefined), for which the growth is 57%.

For the compound `COc1ccc(CNc2nc3ccccc3c3c(=O)c4ccccc4sc23)cc1OC`, the growth is 57.4%.

Consider `COc1ccc(-c2cc3c(OC)c(OC)c(OC)cc3oc2=O)cc1`, for which the growth was 23.6%.

In the case of `CC(/C=C/C=C(\C)[C@H](O)[C@H](C)C(=O)O[C@H]1C[C@H](C)C=C2C=C[C@@]3(C)O[C@@H](O)CC(=O)[C@]3(C)[C@H]21)=C\C=C\C(=O)O`, the growth is -21.9% (active).

Turning to `CC(=O)Nc1nc(C(=O)N2N=C(C)/C(=C/c3ccccc3)C2=O)cs1`, the growth is 103%.

Regarding `CC(=O)/C(=C\c1ccc(Cl)cc1)c1ccccc1`, the growth was 0.454% (active).

For the compound `Nc1ccccc1NC(=O)c1ccc(CSc2nc(N3CCOCC3)c3cccn3n2)cc1`, the growth is -11.1% (active).

Regarding `O=[N+]([O-])c1ccc(N=Nc2ccccc2)cc1`, the growth was 109%.

As to `CC(c1ccccc1)N1CSc2nc3ncncc3n2C1` (centres undefined), the growth was -0.761% (active).

As for `N#Cc1c(NC(=O)c2cccc(C(F)(F)F)c2F)sc2c1CCC(=O)C2`, the growth was -32% (active).

With `CCCc1cc2cc(-n3nc(CC)c4c3CC(C)(C)CC4=O)cc(NC3CCC(O)CC3)c2c(=O)[nH]1` (centres undefined), the growth is -22.7% (active).

With `O=C(CSc1nc2sc3c(c2c(=O)n1-c1ccc(Cl)cc1)CCCC3)N/N=C/c1ccc(F)cc1`, the growth was 129%.
